We go through three sequences from publication PMC8384837, “Expanding the binding specificity for RNA recognition by a PUF domain”.

Sequence of PUM1 PUF domain R8-TWK (Q14671 828-1176 N1122T/Y1123W/Q1126K): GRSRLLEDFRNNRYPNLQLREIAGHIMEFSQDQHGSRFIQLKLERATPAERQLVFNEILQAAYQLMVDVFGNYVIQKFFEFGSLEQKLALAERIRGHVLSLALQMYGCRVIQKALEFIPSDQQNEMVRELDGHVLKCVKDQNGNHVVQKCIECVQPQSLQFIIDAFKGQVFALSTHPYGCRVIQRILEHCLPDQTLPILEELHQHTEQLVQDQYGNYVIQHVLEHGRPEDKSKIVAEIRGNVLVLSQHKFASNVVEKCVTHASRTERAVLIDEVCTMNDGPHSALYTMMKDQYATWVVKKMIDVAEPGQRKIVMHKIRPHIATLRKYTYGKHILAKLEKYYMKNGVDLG

This test has as its target PUM1 PUF domain R8-TWK (Homo sapiens, UniProt Q14671 828-1176, N1122T;Y1123W;Q1126K). The test can be described thus: yeast three-hybrid, YBZ-1, SC-Leu-His + 0.5 mM 3-AT, 4 days. The note with it: tags: N-Gal4 AD-HA kept; label: inside an RPR1-promoter hybrid RNA with tandem MS2 sites; ssRNA. The method, boiled down:
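Matching RNA elements and Pumilio-1 PUF domain libraries, randomized at the three base-contacting residues of every repeat, were co-expressed from a centromeric plasmid in strain YBZ-1 (LexA–MS2 coat fusion, HIS3 reporter). The repeat regions were PCR-amplified and Illumina-sequenced from cells grown four days on SC-Leu (input) or SC-Leu-His + 0.5 mM 3-AT (selection). The interaction score is the log change in variant frequency from input to selection. It is computed in log2, with a pseudocount of 1 for absent variants.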
As for “GGCUAGAACUAGUGGAUCCCCCGGCGCCCGGCGGCUCGAGCCCGGGUAAGGGUAAAUAGUCUGCAUGCCGCCGGGCGCCAUGCCUGCAGGUCGACUCUAGAAAACAUG”, the binding signal is 3.33 log2 enrichment (interaction score). The value for “GGCUAGAACUAGUGGAUCCCCCGGCGCCCGGCGGCUCGAGCCCGGGUAAGUGUAAAUAGUCUGCAUGCCGCCGGGCGCCAUGCCUGCAGGUCGACUCUAGAAAACAUG” was 5.8 log2 enrichment (interaction score); that for “GGCUAGAACUAGUGGAUCCCCCGGCGCCCGGCGGCUCGAGCCCGGGUAAGCGUAAAUAGUCUGCAUGCCGCCGGGCGCCAUGCCUGCAGGUCGACUCUAGAAAACAUG” was 2.23 log2 enrichment (interaction score).
